Laboratory results: PubChem BioAssay AID1566 (Sanford-Burnham Center for Chemical Genomics, 2009)
Out of some 290,000 compounds screened, about 1,800 (0.62%) were called active. No stated cut-off is given here; in the data, active means inhibition above about 50%; inactive means the rest. The full list was thinned out, with actives kept by preference.

Assay: inhibition of NOD2-driven NF-kB reporter – cell-based, luminescence, uHTS, HEK293 (AID 1566)
Conditions: HEK293 NOD2/NF-kB luciferase reporter, at 4 µM, stronger effect = higher value
For CN=c1scc(-c2ccccc2F)n1/N=C/c1ccc(O)c(O)c1O, the inhibition was 18.1% (inactive). In the case of CCOc1ncccc1C(=O)N1CCN(C(c2ccccc2)c2ccccc2)CC1, the inhibition is reported as 43.5% (inactive). With Cc1ccc(NC(=S)N(C)C)cc1C the inhibition was -14.4% (inactive). With COCc1cc(=O)[nH]c(Nc2nc3ccc(C)cc3o2)n1 the inhibition was 62.8% (active). For CNC(=O)NNC(=O)c1csc(-c2ccc(C(F)(F)F)cc2Cl)n1, the inhibition was 14.2% (inactive). With COc1ccc(N2C(=O)c3ccccc3NC23CCC(C)CC3)cc1 (stereo not given) the inhibition was -58.1% (inactive). With CCc1cccc(C)c1NC(=O)c1ccoc1C the inhibition was 4.5% (inactive). With COc1cc(/C=C2\SC(=O)N(CCN)C2=O)ccc1OS(=O)(=O)c1cc(C)ccc1C the inhibition was -1.9% (inactive). In the case of COc1ccc2cc3cc(C(=O)NCCC(C)C)oc3nc2c1, the inhibition is reported as 10.4% (inactive). With CC1(C)CC(=O)C=C(N2CCN(C3=CC(=O)CC(C)(C)C3)CC2)C1 the inhibition was -10.7% (inactive). With CCn1c(C)c(C(C)=O)c(N2CCN(c3ccc(OC)cc3)CC2)nc1=S the inhibition was 12.6% (inactive). In the case of COc1cc(NCc2ccccc2O)c2ncccc2c1, the inhibition is reported as -106% (inactive). In the case of N/C(=N\c1nc(CSc2ccc(Cl)cc2)cc(=O)[nH]1)Nc1ccccc1C(F)(F)F, the inhibition is reported as 2.8% (inactive). With CCCCn1c(=O)c(CCC(=O)OCC(=O)Nc2cccc3ccccc23)nc2ccccc21 the inhibition was 15.7% (inactive). With CCCCCC(=O)N/N=C/c1ccc([N+](=O)[O-])o1 the inhibition was 28.5% (inactive). With O=[N+]([O-])c1ccc(N2CCN(c3ccc(Cl)nn3)CC2)c(Cl)c1 the inhibition was -52.2% (inactive). In the case of CCCCOC(=O)C1=C(C)NC(=O)NC1c1ccc([N+](=O)[O-])s1 (stereo not given), the inhibition is reported as 17.4% (inactive). With Cc1ccccc1-n1c(SC2CCOC2=O)nnc1-c1ccncc1 (stereo not given) the inhibition was 51.5% (active). With CC(=O)Nc1ccc(NC(=O)CSc2nc3c([nH]c4ccccc43)c(=O)n2-c2ccccc2F)cc1 the inhibition was 34.3% (inactive). In the case of Cc1cccc(N2CCN(C(=O)CCCn3c(=S)[nH]c4cc5c(cc4c3=O)OCO5)CC2)c1C, the inhibition is reported as 38.2% (inactive). In the case of Cc1cccc(Cn2c(O)c(N=NC(=S)Nc3ccccc3F)c3ccccc32)c1, the inhibition is reported as 18.9% (inactive). With CCC(=O)Nc1cccc2ccccc12 the inhibition was 15.5% (inactive). In the case of Nc1nnc(COc2ccccc2)s1, the inhibition is reported as -4.5% (inactive). For Cc1ccc(C)c(S(=O)(=O)NCc2ccncc2)c1, the inhibition was 22.5% (inactive). With Cc1nnc(SCC(=O)Nc2ccc([N+](=O)[O-])cc2)n1CC1CCCO1 (stereo not given) the inhibition was 2.5% (inactive).
